Reference: PubChem BioAssay AID1159580 (chemical genetic matrix, 2015)
Hit rate of the full screen: of about 5,500 compounds, about 2,000 (36%) were called active. Roughly 18% stayed inconclusive and do not appear here. Cut-off read from the data, not from the text of the source: active = normalized growth mostly below about 0.91 (no sharp cut-off); inconclusive = no clear call, values can overlap the other calls; inactive = mostly above about 0.92. This is one part of the list.

Test: chemical genetic growth profiling, strain panel (AID 1159580);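 note: tested at 20 µM; growth read once vehicle control cultures reached saturation at 30 °C; 1 = growth at the plate median or of vehicle wells; lower values mean less growth of the strain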
Settings: S. cerevisiae deletion strains, growth OD

Measured: normalized growth

CCOCN(C(=O)CCl)c1c(C)cccc1CC
inactive: locus YAL013W, strain DEP1, active compounds read low 0.995 | locus YAL021C, strain ccr4, active compounds read low 0.988 | locus YAL026C, strain drs2, active compounds read low 0.998 | locus YAL030W, strain snc1, active compounds read low 0.992 | locus YBL061C, strain skt5, active compounds read low 0.994 | locus YBR009C, strain hhf1, active compounds read low 0.994 | locus YBR021W, strain FUR4, active compounds read low 1.01 | locus YBR023C, strain chs3, active compounds read low 0.98 | locus YBR171W, strain sec66, active compounds read low 0.971 | locus YBR229C, strain ROT2, active compounds read low 0.992 | locus YBR231C, strain swc5, active compounds read low 0.989 | locus YBR279W, strain paf1, active compounds read low 0.999 | locus YCL011C, strain gbp2, active compounds read low 0.998 | locus YCL016C, strain dcc1, active compounds read low 0.991 | locus YCL029C, strain bik1, active compounds read low 0.976 | locus YCL061C, strain MRC1, active compounds read low 0.98 | locus YCL069W, strain vba3, active compounds read low 0.992 | locus YCR088W, strain abp1, active compounds read low 0.984 | locus YDL005C, strain med2, active compounds read low 0.982 | locus YDL035C, strain GPR1, active compounds read low 0.99 | locus YDL040C, strain nat1, active compounds read low 1 | locus YDL074C, strain BRE1, active compounds read low 1.03 | locus YDL101C, strain DUN1, active compounds read low 0.983 | locus YDL134C, strain PPH21, active compounds read low 0.995 | locus YDL185W, strain tfp1, active compounds read low 0.967 | locus YDL192W, strain arf1, active compounds read low 0.979 | locus YDR001C, strain nth1, active compounds read low 0.991 | locus YDR069C, strain doa4, active compounds read low 0.987 | locus YDR101C, strain arx1, active compounds read low 0.98 | locus YDR137W, strain rgp1, active compounds read low 0.975 | locus YDR150W, strain NUM1, active compounds read low 0.954 | locus YDR159W, strain sac3, active compounds read low 0.959 | locus YDR162C, strain NBP2, active compounds read low 1 | locus YDR195W, strain ref2 0.982 | locus YDR297W, strain sur2, active compounds read low 0.986 | locus YDR318W, strain mcm21, active compounds read low 0.985 | locus YDR334W, strain swr1, active compounds read low 0.986 | locus YDR335W, strain msn5, active compounds read low 0.998 | locus YDR388W, active compounds read low 0.978 | locus YDR392W, strain spt3, active compounds read low 0.975 | locus YDR502C, strain sam2, active compounds read low 0.974 | locus YEL003W, strain gim4, active compounds read low 0.996 | locus YEL037C, strain rad23, active compounds read low 0.994 | locus YEL061C, strain CIN8 (second series), active compounds read low 0.994 | locus YEL061C, strain CIN8, active compounds read low 0.991 | locus YER015W, strain faa2, active compounds read low 0.993 | locus YER016W, strain bim1, active compounds read low 0.994 | locus YER110C, active compounds read low 0.978 | locus YER111C, strain swi4, active compounds read low 0.997 | locus YER155C, strain BEM2 (second series), active compounds read low 0.972 | locus YER155C, strain BEM2, active compounds read low 0.993 | locus YER167W, strain BCK2, active compounds read low 0.995 | locus YFR010W, strain ubp6, active compounds read low 0.992 | locus YGL078C, strain dbp3, active compounds read low 0.979 | locus YGL086W, strain mad1, active compounds read low 0.983 | locus YGL167C, strain pmr1, active compounds read low 0.985 | locus YGL173C, strain kem1, active compounds read low 0.976 | locus YGL227W, strain vid30, active compounds read low 0.983 | locus YGL240W, strain doc1, active compounds read low 0.985 | locus YGL248W, strain PDE1, active compounds read low 0.981 | locus YGL253W, strain hxk2, active compounds read low 0.981 | locus YGR078C, strain PAC10, active compounds read low 1 | locus YGR135W, strain pre9, active compounds read low 0.982 | locus YGR229C, strain SMI1, active compounds read low 1.01 | locus YGR252W, strain gcn5, active compounds read low 1.04 | locus YHR013C, strain ard1, active compounds read low 0.988 | locus YHR027C, strain rpn1, active compounds read low 0.98 | locus YHR030C, strain SLT2, active compounds read low 0.982 | locus YHR079C, strain IRE1 (second series), active compounds read low 0.979 | locus YHR094C, strain hxt1, active compounds read low 0.968 | locus YHR129C, strain ARP1, active compounds read low 0.963 | locus YHR142W, strain chs7, active compounds read low 1.04 | locus YHR200W, strain rpn10, active compounds read low 0.988 | locus YIL066C, strain RNR3, active compounds read low 0.976 | locus YIL073C, strain SPO22, active compounds read low 0.856 | locus YIL125W, strain kgd1, active compounds read low 0.997 | locus YIR030C, strain dcg1, active compounds read low 0.972 | locus YJL092W, strain hpr5, active compounds read low 0.985 | locus YJL095W, strain BCK1 (second series), active compounds read low 0.996 | locus YJL095W, strain BCK1, active compounds read low 1 | locus YJL115W, strain asf1, active compounds read low 0.976 | locus YJL129C, strain trk1, active compounds read low 1.01 | locus YJL134W, strain LCB3, active compounds read low 0.987 | locus YJL154C, strain vps35, active compounds read low 0.979 | locus YJL164C, strain tpk1, active compounds read low 0.994 | locus YJL166W, strain qcr8, active compounds read low 0.991 | locus YJL168C, strain set2, active compounds read low 0.984 | locus YJL187C, strain SWE1 (second series), active compounds read low 0.979 | locus YJL187C, strain SWE1, active compounds read low 0.988
